# High-throughput results: PubChem, several laboratories
# Rows were chosen to be rich in hits. Some 2.4% of all compounds tested hit in one or more screens of this group.
# PABP polyA inh – PABP poly(A) RNA binding inhibitors, primary screen, biochemical, fluorescence polarization, uHTS | Polyadenylate-binding protein 1 (Homo sapiens), P11940 | calls only at 35 µM | 1% of 290,000 active | AID 2014, 2009;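 further: calls also rest on retests at 20 µM and on dose response follow-up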
# MLLE-PAM2 inh – inhibitors of PABP1 MLLE–PAM2 peptide binding, primary screen, biochemical, fluorescence polarization, FITC-PAM2, GST-MLLE. AID 588489, 2011. inhibition, % at 20 µM. 0.36% of 360,000 active; in the data active means inhibition above about 35%, passing the limit was not always enough;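 further: plate controls were DMSO wells with GST-MLLE for no effect and wells lacking GST-MLLE protein for full effect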
# eIF4H FP inh – human eIF4H binding inhibitors, primary screen, translation initiation inhibitor project, biochemical, uHTS, fluorescence polarization. 0.94% of 290,000 active. eIF4H fluorescence polarization binding assay. Eukaryotic translation initiation factor 4H (Homo sapiens), Q15056. inhibition, % at 35 µM;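 further: calls also rest on retests at 20 µM and on dose response follow-up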
# Efa HMGR inh – inhibitors of E. faecalis class II HMGR, primary screen, biochemical, Enterococcus faecalis; 0.41% of 190,000 active; inhibition, % at 10 µM; purified E. faecalis HMGR, NADPH absorbance 340 nm kinetic; AID 1066, 2008;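 active means inhibition above a set limit, the median over all tested compounds plus 3 SD, cut at about 9.5% in these data; inconclusive means no clear call, values can overlap the other calls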;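 further: enzyme runs in reverse so mevalonate oxidation gives rising NADPH absorbance; 0% = complete reaction with DMSO and 100% = background rate lacking mevalonate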
# PHOSPHO1 block – PubChem AID 1565 | 1.1% of 290,000 active | inhibition, % at 13.3 µM | recombinant PHOSPHO1, absorbance phosphatase assay; in the data active means inhibition above about 60%
# Target sequence (Q8TCT1 whole entry, looked up): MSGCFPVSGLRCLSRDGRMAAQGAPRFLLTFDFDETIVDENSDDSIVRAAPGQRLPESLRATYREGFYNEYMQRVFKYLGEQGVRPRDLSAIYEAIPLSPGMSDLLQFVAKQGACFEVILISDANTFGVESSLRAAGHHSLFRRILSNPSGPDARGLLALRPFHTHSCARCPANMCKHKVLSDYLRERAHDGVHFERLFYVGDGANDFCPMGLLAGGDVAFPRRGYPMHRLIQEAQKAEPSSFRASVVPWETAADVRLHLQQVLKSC
# * = called active by the depositor; i = inactive; ? = inconclusive; nt = no result shown; + = active, no number. Unless noted, how the calls were made is not given here.
SMILES,PABP polyA inh,MLLE-PAM2 inh,eIF4H FP inh,Efa HMGR inh,PHOSPHO1 block
Cc1ccc(C(=O)O)cc1-c1ccc(/C=C2/NC(=O)N(c3ccccc3)C2=O)o1,+,-14.3,78.7*,-5.0,37.6
O=C(CSc1ncnc2sc3c(c12)CCCCC3)NCc1ccco1,i,2.5,-2.1,-4.5,-66.2
Cc1cccn2cc(-c3ccc(S(=O)(=O)N4CCCCC4)cc3)nc12,i,-16.5,-0.1,10.1*,-7.9
O=C1CCCN1CCCN=c1c([N+](=O)[O-])nn(-c2ccc(Cl)cc2)n1O,i,-10.9,-13.0,-4.4,-4.5
O=C(NCc1ccccc1)c1ccc2nc(-c3ccco3)c(-c3ccco3)nc2c1,+,18.5,107.6*,3.5,42.3
Cc1cc(C)c2c(N)c3cccc(C)c3nc2n1,i,-28.5,9.3,-8.7,4.7
CN(CC1CCCN(CCc2ccc(F)cc2)C1)C(=O)CCC(N)=O (stereo not given),i,3.9,12.5,nt,nt
CCC(C)NC(=O)c1cc2c(=O)n3ccccc3nc2s1 (stereo not given),i,1.1,-2.3,nt,60.6*
O=C(CSc1nnc(-c2ccco2)c(-c2ccco2)n1)c1ccccc1,+,21.6,110.0*,0.0,46.6
Cc1ccc(/C=N/c2sc3c(c2C#N)CCCCC3)o1,i,24.7,26.4,-0.6,61.0*
CCCNC(=S)NC1CCCC1,i,-19.9,-11.6,3.6,14.6
Cc1cnc(NC(=O)c2ccc3c(c2)C(=O)N(Cc2cccnc2)C3=O)s1,i,-15.9,-12.8,nt,62.8*
O=C(CCN1CCC2CCC(C2)C1)c1ccccc1 (stereo not given),nt,42.4*,nt,nt,nt
CC(C)CNC(=S)NNC(=O)c1csc2ccccc12,i,3.1,13.0,-5.6,88.1*
Cc1ccc(C2NC(=O)c3c(sc(C)c3C)N2)c(O)c1 (stereo not given),i,0.4,21.4,0.2,104.3*
Cc1ccc(-c2c(C#N)c(N)nc3c2CCCC3)o1,i,7.8,59.6,-1.9,-7.9
Cc1ccc(CN2CCSc3ccc(C(=O)NC4CCCC4)cc32)cc1,nt,5.8,nt,nt,29.8
N#C/C(=C\c1cc(Cl)c(OCc2ccc(Cl)cc2)c(Cl)c1)C(N)=O,i,nt,-4.3,nt,19.9
O=C(COc1ccccc1)NCc1ccco1,nt,5.8,nt,nt,nt
Cc1c(NS(=O)(=O)c2ccc(Br)s2)c(=O)n(-c2ccccc2)n1C,i,-3.9,7.2,10.4*,11.7
C[C@H](CO)N1C[C@H](C)[C@@H](CN(C)Cc2ccc(Cl)c(Cl)c2)Oc2ccc(NC(=O)Cn3cnnn3)cc2C1=O,nt,2.3,nt,nt,nt
Cc1cc(O)ccc1NS(=O)(=O)c1ccc2c3c(cccc13)C(=O)N2,i,7.2,7.4,nt,16.0
Cc1cccc(NC(=O)CSc2nc(C)c(Cc3ccccc3)c(=O)[nH]2)c1,i,3.3,-2.2,-11.8,-10.2
O=C(Nc1ccc(F)cc1)C(NC1CCCCC1)c1ccccc1 (stereo not given),+,-2.3,2.7*,-0.3,-2.7
COC(=O)C1=C(C)Nc2c(c(=O)n(C)c(=O)n2C)C1c1cccnc1 (stereo not given),i,3.3,-6.8,13.4*,-4.4
SMILES,PABP polyA inh,MLLE-PAM2 inh,eIF4H FP inh,Efa HMGR inh,PHOSPHO1 block
CCOC(=O)CN1C(=O)N[C@@H](c2cccs2)C(C(=O)OC)=C1C,nt,3.8,nt,nt,nt
CC12CC3CC(C)(C1)CC(C(=O)N1CCN(C(=O)c4ccco4)CC1)(C3)C2,i,-1.7,-4.1,nt,57.6
O=C(N/N=C/c1ccc(N2CCOCC2)cc1)c1ccccc1OCCOc1ccccc1,+,-31.5,104.3*,-1.9,40.1
CCC12OC(=N)C(C#N)(C1C)C(C#N)(C#N)C(c1ccccc1)O2 (stereo not given),+,20.3,?,-2.3,1.4
COc1ccc(/C=C/C(=O)N2CCN(c3ccccn3)CC2)c(OC)c1OC,i,10.8,0.0,nt,19.9
O=C(CSc1nc2ccccc2n1CCc1ccccc1)c1ccc(O)c(O)c1,+,-98.9,89.9*,-1.8,-53.9
COc1cc(CNC(=O)c2cc(-c3cc(OC)ccc3Cl)n[nH]2)cc(OC)c1,nt,-2.6,nt,nt,nt
O=C(N/N=C/c1ccccn1)c1ccc(NC(=O)c2cccc([N+](=O)[O-])c2)cc1,+,0.6,74.7*,0.0,44.5
CCN(CC)C(=O)c1sc2nc(N3CCOCC3)c3c(c2c1N)CCCC3,i,20.3,-7.1,-2.3,80.4*
CCc1ccc(NC(=O)CSc2nc(NS(=O)(=O)c3ccccc3)cc(=O)[nH]2)cc1,i,8.1,14.0,10.2*,-1.1
Cc1cc(NC(=O)CSCC(=O)N(C)Cc2ccc(Cl)c(Cl)c2)no1,+,-2.8,29.2,nt,33.4
Cc1noc(C)c1CSCC(=O)OCC(=O)Nc1sccc1C#N,+,0.0,58.4*,-0.4,-11.0
COc1ccc2nc(Cl)c(C3CC(c4ccco4)=NN3C(=O)CCC(=O)O)cc2c1 (stereo not given),i,-2.4,92.4*,0.7,5.7
CCC1CCCCN1CCCNC(=O)c1ccc(N2CCCC2=O)cc1 (stereo not given),nt,8.0,nt,nt,-21.6
C=CCNC(=S)NNC(=O)c1csc(C)c1CC,i,-30.2,-2.7,-1.6,81.2*
CC[N+](C)(CC)CCC(c1ccccc1)C1CCCCC1 (stereo not given),+,-120.7,34.0,nt,9.7
CCC(=O)Nc1nc(C)c(-c2csc(Nc3ccc(C(=O)O)cc3)n2)s1,i,29.2,6.8,nt,9.7
COc1ccc(S(=O)(=O)N2CCC(C(=O)NCc3cccnc3)CC2)cc1Cl,i,0.5,-4.3,nt,36.2
CNc1cncc(-c2cccc(NS(C)(=O)=O)c2)n1,nt,10.4,nt,nt,nt
c1ccc(-n2ncc3c2ncn2nc(-c4ccco4)nc32)cc1,i,15.2,50.0*,-2.8,-35.9
Cc1sc(NC(=O)CCCC(=O)O)c(C(N)=O)c1-c1ccccc1,i,35.2*,73.3,0.9,-19.6
O=C(Nc1ccc(S(=O)(=O)N2CCOCC2)cc1)c1ccc2c(c1)OCO2,i,-3.6,-5.2,nt,13.9
CCC(/C=C1\Sc2ccc(OC)cc2N1CC)=C\c1sc2ccc(OC)cc2[n+]1CCCS(=O)(=O)[O-],i,10.4,-6.3,1.7,-38.3
CC(C)(C)c1ccc(/C=N/NC(=S)Nc2cccnc2)cc1,i,nt,-10.3,-2.9,-51.8
C[C@@H]1CN([C@H](C)CO)C(=O)CCCn2nncc2CO[C@@H]1CN(C)S(=O)(=O)c1ccc2c(c1)OCCCO2,nt,-5.7,nt,nt,nt
CCn1nc(C)cc1C(=O)N1CCCC(N2CCN(Cc3ccc4c(c3)OCO4)CC2)C1 (stereo not given),i,1.0,-12.0,nt,22.4
NC(=O)C[n+]1cccc2ccccc21,?,14.9,?,7.2,93.8*
Nc1cccc2c(=O)c3ccccc3[nH]c12,+,-51.3,91.9*,nt,-2.2
O=C(N/N=C/c1cccn1-c1cccc(C(=O)O)c1)Nc1ccccc1,+,-2.3,?,-4.3,7.1
O=C(Nc1c(F)cccc1F)C1CCN(C(=O)c2cccs2)CC1,i,-4.0,1.4,nt,1.5
